For 40 compounds, outcome results are on record in PubChem BioAssay (EPA / NIEHS).

Results filed as inconclusive are left out. Active and inactive are the calls of the source. How the source made its calls: active means hit-call score of the fitted dose curve at least 0.9, where 1 is the maximum; inconclusive means response in the unintended direction; inactive means score below 0.9.

Read-out in the assay: ABC Transporter (ABCB1), ABCB1 (gene 5243)
Kind of assay: CLD_ABCB1_6hr: CellzDirect (CLD) Gene Expression Assay for ABC Transporter (ABCB1) at 6 hours (AID 2283659).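 Further: hits raise ABCB1 transcript above the DMSO vehicle baseline.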 The protocol: CLD_6hr is a cell-based, multiplexed-readout assay that uses hepatocyte, a human liver primary cell, with measurements taken at 6 hours after chemical dosing in a 96-well plate.CLD_ABCB1_6hr is one of 16 assay component(s) measured or calculated from the CLD_6hr assay. It is designed to make measurements of mRNA induction, a form of inducible reporter, as detected with chemiluminescence signals by Quantitative Nuclease Protection Assay (qNPA) technology.Data from the assay component CLD_ABCB1_6hr was analyzed at the endpoint, CLD_ABCB1_6hr, in the positive analysis fitting direction relative to DMSO as the negative control and baseline of activity. Using a type of inducible reporter, gain-of-signal activity can be used to understand changes in the reporter gene as they relate to the gene ABCB1. Furthermore, this assay endpoint can be referred to as a primary readout. To generalize the intended target to other relatable targets, this assay endpoint is annotated to the transporter intended target family, where subfamily is ABC transporter.
Human hepatocyte cultures were treated daily for two consecutive days with fresh dosing solutions containing appropriate concentrations of the 320 ToxCast chemicals (chemical identities were blinded to CellzDirect and other ToxCast collaborators), vehicle control (0.2% DMSO), and positive control inducers as summarized in Table 1. Due to the large number of treatment groups and chemicals examined, the ToxCast chemicals were divided into two groups (spanning two independent cultures of hepatocytes from separate donor preparations (Hu778: ToxCast plates 1 and 2; Hu776: ToxCast plates 3 and 4). Each preparation of human hepatocyte cultures was treated with respective vehicle control, medium only control, set of six positive controls/reference chemicals for the five hepatic receptor pathways, and a subset of eight of the ToxCast chemicals (indoxacarb, pyrithiobac-sodium, norflurazon, cyhalofop-butyl, methomyl, thiram, acetochlor, and propiconazole). These replicate data, coupled with internal replicates designed within the blinded ToxCast chemical library, provided additional data to evaluate interindividual differences between hepatocyte preparations and their potential impact on chemical profiles.Cell morphology and integrity were evaluated using phase-contrast microscopy as an indicator of hepatocyte cell health (Tyson & Green, 1987). Cultures for each treatment group (i.e., media, vehicle [0.2% DMSO], positive control inducers [multiple concentrations], and the ToxCast chemicals [multiple concentrations]) were observed and cell morphology was assessed relative to vehicle control cultures at each harvest time point (0, 6, 24, or 48 h). […] Images were evaluated at the conclusion of the study to assess changes in cell integrity and account for the effects of chemical exposure on uncharacteristic changes in concentration-dependent gene expression profiles. The results from these determinations of apparent cytotoxicity were annotated (yes/no) alongside the corresponding qNPA data for reference.At the conclusion of each treatment period, hepatocyte cultures (96-well) were washed with 1 volume of HBSS, lysed by addition of 25 ul ArrayPlate lysis buffer (HTG, Tucson, AZ), and 70 ul/well of Denaturation Oil, denatured by incubation at 95C for 10 min, and frozen at approximately -70C until analysis by nuclease protection assay (qNPA) (Roberts et al., 2007). For qNPA analysis, cell lysates were thawed at 50C for approximately 30 min, qNPA probes were added, and samples were incubated at 95C for 10 min to begin the detection process by denaturing the target RNA, dissociating the duplexes and secondary structure hybridization. At the conclusion of the hybridization period, S1 nuclease reagent was added to each sample to digest all nonprotected nucleotides at 50C for 60-90 min. […]
With `O=C(O)c1cc(Oc2ccc(C(F)(F)F)cc2Cl)ccc1[N+](=O)[O-]`, the call was inactive. In the case of `CC1(C(=O)Nc2ccc(O)c(Cl)c2Cl)CCCCC1`, the outcome was inactive. As to `C#CC(C)(C)NC(=O)c1cc(Cl)cc(Cl)c1`, the outcome was inactive. Take `COc1cc(OC)nc(Sc2cccc(Cl)c2C(=O)O)n1`: the result was inactive.

For `CCCCOC(=O)[C@@H](C)Oc1ccc(Oc2ccc(C#N)cc2F)cc1`, the result was inactive. The entry for `CCCCOC(=O)c1ccccc1C(=O)O` is “inactive”; for `COc1ccc(C(=CC(=O)N2CCOCC2)c2ccc(Cl)cc2)cc1OC` it is “inactive”.

In the case of `CNC(=O)ON=C(C)SC`, the outcome was inactive. `CCCSP(=O)(OCC)SCCC`: the result was inactive. Consider `CCOP(=O)(SC(C)CC)N1CCSC1=O` (stereo not given), for which the compound was called inactive. Turning to `CC(C)[C@H](C(=O)O[C@H](C#N)c1cccc(Oc2ccccc2)c1)c1ccc(Cl)cc1`, the compound was classed as inactive. Turning to `CCC(=NOC/C=C/Cl)C1=C(O)CC(C2CCOCC2)CC1=O` (stereo not given), the call was inactive.

With `CN1COCN(Cc2cnc(Cl)s2)C1=N[N+](=O)[O-]`, the outcome was inactive. Turning to `CC(C)N(C(=O)SCC(Cl)=C(Cl)Cl)C(C)C`, the call was inactive. On to `CCOC(=O)CC(SP(=O)(OC)OC)C(=O)OCC` (stereo not given), for which the result was inactive. In the case of `C#CCC1=C(C)C(OC(=O)C2C(C=C(C)C)C2(C)C)CC1=O` (stereo not given), the result was inactive. With `CNC(=O)ON=C(SC)C(=O)N(C)C`, the compound was called inactive. `CON=C(C(=O)OC)c1ccccc1CON=C(C)c1cccc(C(F)(F)F)c1`: the call was inactive. The result for `CCCCSP(=O)(SCCCC)SCCCC` reads “inactive”; that for `CC1=NNC(=O)N(/N=C/c2cccnc2)C1`, “inactive”. On to `CCOP(=S)(OCC)OC(Cl)C(Cl)(Cl)Cl` (stereo not given), for which the compound was called inactive. For `CC(C)=CC1C(C(=O)OCN2C(=O)C3=C(CCCC3)C2=O)C1(C)C` (stereo not given), the result was inactive.

On to `CCCOCC(=Nc1ccc(Cl)cc1C(F)(F)F)n1ccnc1`, for which the result was inactive. The result for `CCNc1nc(Cl)nc(NC(C)(C)C#N)n1` reads “inactive”; that for `COP(=O)(NC(C)=O)SC` (stereo not given), “inactive”; that for `CCCCN(CC)c1c([N+](=O)[O-])cc(C(F)(F)F)cc1[N+](=O)[O-]`, “inactive”.

As for `COP(=O)(OC)OC(Br)C(Cl)(Cl)Br` (stereo not given), the call was inactive.

On to `CN(C)[C@@H]1C(=O)C(C(N)=O)=C(O)[C@@]2(O)C(=O)C3=C(O)c4c(O)cccc4[C@@](C)(O)[C@H]3[C@H](O)[C@@H]12`, for which the compound was classed as inactive. Turning to `CCOP(=O)(OCC)Oc1cc(C)nc(C(C)C)n1`, the call was inactive. In the case of `C[N+]1(C)CCCCC1`, the compound was classed as inactive.

`CSc1nnc(C(C)(C)C)c(=O)n1N`: the compound was classed as inactive.

As to `CCC(CC)Nc1c([N+](=O)[O-])cc(C)c(C)c1[N+](=O)[O-]`, the call was inactive. Take `CNc1cnn(-c2cccc(C(F)(F)F)c2)c(=O)c1Cl`: the compound was called inactive. The result for `C[Si](Cn1cncn1)(c1ccc(F)cc1)c1ccc(F)cc1` reads “inactive”; that for `CCOP(=S)(Oc1cnc(C(C)(C)C)nc1)OC(C)C` (stereo not given), “inactive”; that for `CCCSP(=O)(OCC)Oc1ccc(Br)cc1Cl` (stereo not given), “inactive”. With `Cc1ccn2nc(S(=O)(=O)Nc3c(F)cccc3F)nc2n1`, the result was inactive. With `CCOP(=S)(OCC)Oc1cc(C)nc(C(C)C)n1`, the call was inactive.

As for `CCOP(=S)(OCC)SCCSCC`, the result was inactive. The result for `CC(Oc1cccc(Cl)c1)C(=O)O` (stereo not given) reads “inactive”.
